Test results taken from PubChem BioAssay (EPA / NIEHS).
Records with an inconclusive call do not appear. More than one record can exist for a structure, and the calls need not agree. Calls of active or inactive are those of the source. Rule for the calls: active = hit-call score of the fitted dose curve at least 0.9, where 1 is the maximum; inconclusive = response in the unintended direction; inactive = score below 0.9.

target: Peroxisome proliferator-activated receptor gamma (Homo sapiens) (UniProt P37231); test: NVS_NR_hPPARg: NovaScreen (NVS) Nuclear Receptor Binding Assay for human Peroxisome Proliferator-activated Receptor gamma (PPARg) (AID 2283370)
Sequence (P37231 whole entry, looked up): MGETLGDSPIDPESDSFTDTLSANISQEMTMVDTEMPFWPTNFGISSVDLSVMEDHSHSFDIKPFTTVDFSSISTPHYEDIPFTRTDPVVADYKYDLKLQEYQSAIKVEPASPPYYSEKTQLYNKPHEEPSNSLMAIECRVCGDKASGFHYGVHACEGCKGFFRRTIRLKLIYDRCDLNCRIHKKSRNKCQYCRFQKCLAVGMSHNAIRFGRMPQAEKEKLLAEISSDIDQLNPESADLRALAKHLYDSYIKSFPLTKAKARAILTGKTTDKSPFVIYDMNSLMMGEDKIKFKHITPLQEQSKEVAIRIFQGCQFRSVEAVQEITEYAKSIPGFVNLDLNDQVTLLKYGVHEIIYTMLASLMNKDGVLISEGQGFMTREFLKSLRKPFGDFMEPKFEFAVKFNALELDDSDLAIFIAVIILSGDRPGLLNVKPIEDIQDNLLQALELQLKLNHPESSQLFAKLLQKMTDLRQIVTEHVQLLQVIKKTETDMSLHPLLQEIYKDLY
Summary of the method: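 FP read-out, 2 h post-dose, cell-free extracted receptor protein. Signal loss vs DMSO negative control = binding activity. Single-conc duplicate HTS at 25 uM; concentration-response follow-up for actives.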

Q: For `CCC[CH2][Sn]([Cl])([Cl])[Cl]`, which outcome is on record?
A: The outcome was “inactive”.

Q: How did the outcome turn out when `O=C1C(Cl)=C(Cl)C(=O)c2ccccc21` was run?
A: The outcome was “inactive”.

Q: `CC(C)(OO)c1ccccc1` was tested. Which outcome did it give?
A: The outcome was “inactive”.

Q: For `CCC[CH2][Sn]([CH2]CCC)([CH2]CCC)[O]C(=O)c1ccccc1`, which AC50 is on record?
A: The AC50 was 1.83 µM (active).

Q: What about the outcome of the same compound?
A: The outcome was “inactive”.

Q: `ClC1(Cl)C2(Cl)C3(Cl)C4(Cl)C(Cl)(Cl)C5(Cl)C3(Cl)C1(Cl)C5(Cl)C24Cl` (stereo not drawn) was tested. Which outcome did it give?
A: The outcome was “inactive”.

Q: For `O=C(NCO)NCO`, which AC50 is on record?
A: Its AC50 is 25 µM (active).

Q: How did the outcome turn out when `O=C/C=C/c1ccccc1` was run?
A: Its outcome is “inactive”.

target: human Dopamine Transporter (DAT), SLC6A3 (gene 6531) (UniProt Q01959); test: NVS_TR_hDAT: NovaScreen (NVS) Transporter Assay for human Dopamine Transporter (DAT) (AID 2283374);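 note: activity means loss of bound radioligand signal relative to DMSO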
Sequence (Q01959 whole entry, looked up): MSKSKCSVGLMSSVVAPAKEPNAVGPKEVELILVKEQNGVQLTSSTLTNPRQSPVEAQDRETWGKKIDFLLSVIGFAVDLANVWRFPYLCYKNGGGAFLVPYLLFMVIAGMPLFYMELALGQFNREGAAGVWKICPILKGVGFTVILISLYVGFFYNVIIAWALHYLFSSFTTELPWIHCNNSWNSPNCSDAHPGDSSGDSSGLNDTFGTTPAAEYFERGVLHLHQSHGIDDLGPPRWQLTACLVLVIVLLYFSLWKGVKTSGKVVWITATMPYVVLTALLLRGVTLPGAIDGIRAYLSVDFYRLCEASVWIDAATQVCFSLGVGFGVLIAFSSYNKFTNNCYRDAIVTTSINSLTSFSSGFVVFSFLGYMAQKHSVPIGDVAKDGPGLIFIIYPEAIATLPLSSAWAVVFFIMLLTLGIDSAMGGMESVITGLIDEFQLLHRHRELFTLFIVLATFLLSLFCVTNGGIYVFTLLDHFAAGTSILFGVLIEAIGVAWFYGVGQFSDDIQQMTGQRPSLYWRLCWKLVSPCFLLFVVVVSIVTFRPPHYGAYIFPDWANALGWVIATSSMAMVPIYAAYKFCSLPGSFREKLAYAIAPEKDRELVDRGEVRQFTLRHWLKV
Summary of the method: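 Cell-free radioligand binding to extracted human DAT protein, read 1 h after dosing by filter-based scintillation counting. Loss of specific binding scored against DMSO baseline; primary screen in duplicate at 25 uM, actives then run in concentration series.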

Q: Which AC50 does the source give for `Nc1ccc(Cl)cc1C(=O)c1ccccc1` here?
A: The AC50 was 1.73 µM (active).

Q: For `O=Cc1cccc(Oc2ccccc2)c1`, which AC50 is on record?
A: The AC50 was 5.52 µM (active).

Q: `Nc1ccc(-c2ccc(N)c(Cl)c2)cc1Cl` was tested. Which AC50 did it give?
A: Its AC50 is 1.63 µM (active).

target: Norway rat Vesicular Monoamine Transporter (VMAT2), neurotransmitter transporter, Slc18a2 (gene 25549) (UniProt Q01827); test: NVS_TR_rVMAT2: NovaScreen (NVS) Transporter Assay for Norway rat Vesicular Monoamine Transporter (VMAT2), neurotransmitter transporter (AID 2283376);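 note: actives lower the bound radioligand signal below the DMSO level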
Sequence (Q01827 whole entry, looked up): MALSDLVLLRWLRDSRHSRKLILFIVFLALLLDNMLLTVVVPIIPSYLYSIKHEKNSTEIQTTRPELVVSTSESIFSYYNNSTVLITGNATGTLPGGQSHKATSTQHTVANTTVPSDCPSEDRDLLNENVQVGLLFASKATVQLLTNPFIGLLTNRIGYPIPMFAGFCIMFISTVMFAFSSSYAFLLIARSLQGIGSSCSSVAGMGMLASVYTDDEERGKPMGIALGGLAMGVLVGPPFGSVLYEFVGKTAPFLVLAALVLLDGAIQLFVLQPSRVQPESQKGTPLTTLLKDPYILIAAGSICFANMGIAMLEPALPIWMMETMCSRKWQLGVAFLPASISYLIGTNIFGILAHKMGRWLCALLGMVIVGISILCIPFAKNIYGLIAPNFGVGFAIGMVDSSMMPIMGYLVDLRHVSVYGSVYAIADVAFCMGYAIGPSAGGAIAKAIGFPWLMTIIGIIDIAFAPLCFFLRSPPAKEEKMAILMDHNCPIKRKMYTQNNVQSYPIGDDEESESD
Experimental: NVS_TR_rVMAT2 is a biochemical, single-readout assay that uses extracted gene-proteins from Rat forebrain in a tissue-based cell-free assay. Measurements were taken 1 hour after chemical dosing in a 96-well plate.NVS_TR_rVMAT2 is one of one assay component(s) measured or calculated from the NVS_TR_rVMAT2 assay. It is designed to make measurements of radioligand binding, a form of binding reporter, as detected with scintillation counting signals by Filter-based radiodetection technology.Data from the assay component NVS_TR_rVMAT2 was analyzed into 1 assay endpoint. This assay endpoint, NVS_TR_rVMAT2, was analyzed in the positive analysis fitting direction relative to DMSO as the negative control and baseline of activity. Using a type of binding reporter, loss-of-signal activity can be used to understand changes in the binding as they relate to the gene Slc18a2. Furthermore, this assay endpoint can be referred to as a primary readout, because the performed assay has only produced 1 assay endpoint. To generalize the intended target to other relatable targets, this assay endpoint is annotated to the transporter intended target family, where the subfamily is vesicular transporter.
Binding assays used specific radioligands (tritiated, iodinated) with non-radioactive competitive displacement ligands in agonist or antagonist protocols (as indicated) and various reference compounds and inhibitors to titrate specific binding to receptors and transporters. Most enzyme assays (CYPs, kinases, phosphatases, proteases, HDACs) used recombinant protein and specific substrates (fluorescence mostly, some colorimetric and radioactive) and inhibitors, followed by a biochemical separation of substrate and product. All assays for the biochemical HTS were initially run in duplicate at a single concentration (10 uM for CYP450 assays and 25 uM for all others). […] Each assay was run with positive and negative controls, and concurrent controls on every plate. The follow-up (secondary) screen tested active chemical-pairs in concentration series, as well as a few additional assays not tested in the primary screen, some selected negative inactives, and several cases re-run in the concentration series for confirmatory purposes.

Q: Which outcome does the source give for `O=C(O)C(Cl)(Cl)Cl` here?
A: The outcome was “inactive”.

Q: For `CCCCCCCCC(=O)NCc1ccc(O)c(OC)c1`, which outcome is on record?
A: Its outcome is “inactive”.

Q: With `CC(=[OH+])/C=C(/C)[O-].CC(=[OH+])/C=C(/C)[O-].CC(=[OH+])/C=C(/C)[O-].[Fe]` as the compound, how does the outcome read?
A: Its outcome is “inactive”.

Q: How did the outcome turn out when `CCCCC(CC)CO[N+](=O)[O-]` (stereo not drawn) was run?
A: Its outcome is “inactive”.

Q: With `COc1cccc(C=O)c1` as the compound, how does the outcome read?
A: The outcome was “inactive”.

Q: For `O=C(Cl)c1ccc(Cl)cc1`, which outcome is on record?
A: Its outcome is “inactive”.

Q: `COP(=S)(OC)Oc1ccc(S(=O)(=O)N(C)C)cc1` was tested. Which outcome did it give?
A: The outcome was “inactive”.
